The nature of the test: Dd2 malaria parasite growth inhibition potency – SYBR Green, dry powder samples, dose response (AID 1159566).

Potency and affinity values are given separately. Calls of active or inactive are those of the source. Entries that show only a call come without a potency. The rule behind the calls is not given here.

These results are taken from PubChem BioAssay AID1159566 (Broad Institute, 2015).

In the case of `COc1cccc(C#Cc2ccc([C@H]3[C@@H](CO)N(C(=O)c4ccccn4)[C@H]3C#N)cc2)c1`, the compound was called inactive.
The entry for `COc1ccc(S(=O)(=O)Nc2ccc3c(c2)CC(=O)N([C@@H](C)CO)C[C@H](C)[C@H](CN(C)S(=O)(=O)c2ccc(OC)cc2)O3)cc1` is “inactive”.
The entry for `C[C@@H]1CN([C@H](C)CO)C(=O)c2cccc(NC(=O)c3ccc(-c4nccs4)cc3)c2O[C@H]1CN(C)Cc1ccc(C(F)(F)F)cc1` is “inactive”; for `O=C(NC[C@@H]1CC[C@H]2[C@H](CN2Cc2cc(-c3ccccc3)on2)O1)c1ccc2c(c1)OCO2` it is “inactive”; for `Cc1ccccc1-c1ccccc1[C@H]1[C@@H](C#N)N(C(=O)c2ccccc2)[C@@H]1CO` it is “inactive”.
